In the supplement of paper PMC10849652:
Of roughly 8,800 targets only a part is listed; those with a hit were picked by preference. About 0.5% of all pairs of compound and target were hits. A number with no mark means an inactive call.

Legend:
Assay in all cases: log2 fold change, soluble protein after heating vs DMSO (PISA); higher = thermal stabilisation; K562 lysate, 10 uM; active = over 0.2 and 3.5 SD of the protein, either way, in both replicates (recomputed)
lapatinib = compound: CS(=O)(=O)CCNCc1ccc(-c2ccc3ncnc(Nc4ccc(OCc5cccc(F)c5)c(Cl)c4)c3c2)o1 [lapatinib]
In short: (§1)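 Soluble protein was defined as the supernatant remaining after 21,000xg for 90 min, following pooling of heated aliquots and adjustment to 0.5% NP-40 at 4°C. Before that, crude K562 extract at 1 mg/mL protein in PBS pH 7.4 with 1 mM MgCl2 was treated with 10 μM compound for 30 min and heated for 3 min across 48°C-58°C. Quantification used TMTpro 16plex LC-MS/MS with channel sums equalised, and values are log-two fold changes in thermal stability relative to solvent controls from duplicates.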

pictilisib = compound: CS(=O)(=O)N1CCN(Cc2cc3nc(-c4cccc5[nH]ncc45)nc(N4CCOCC4)c3s2)CC1 [pictilisib]
In short: as §1

crizotinib = compound: C[C@@H](Oc1cc(-c2cnn(C3CCNCC3)c2)cnc1N)c1c(Cl)ccc(F)c1Cl [crizotinib]
In short: as §1

[1] = compound: C[C@H](C1=CC=C(C=C1)C(=O)NC2=C3C=CNC3=NC=C2)N
In short: as §1

duvelisib = compound: C[C@H](Nc1ncnc2nc[nH]c12)c1cc2cccc(Cl)c2c(=O)n1-c1ccccc1 [duvelisib]
In short: as §1

gandotinib = compound: Cc1cc(Nc2cc(CN3CCOCC3)c3nc(C)c(Cc4ccc(Cl)cc4F)n3n2)n[nH]1 [gandotinib]
In short: as §1

tozasertib = compound: Cc1cc(Nc2cc(N3CCN(C)CC3)nc(Sc3ccc(NC(=O)C4CC4)cc3)n2)n[nH]1 [tozasertib]
In short: as §1

doramapimod = compound: Cc1ccc(-n2nc(C(C)(C)C)cc2NC(=O)Nc2ccc(OCCN3CCOCC3)c3ccccc23)cc1 [doramapimod]
In short: as §1

bafetinib = compound: Cc1ccc(NC(=O)c2ccc(CN3CC[C@H](N(C)C)C3)c(C(F)(F)F)c2)cc1Nc1nccc(-c2cncnc2)n1 [bafetinib]
In short: as §1

[2] = compound: Cc1cccc(CC(=O)N2CCc3c2ccc(-c2cn(C)c4ncnc(N)c24)c3F)n1
In short: as §1

Chain of UniProt Q96DX7 (Q96DX7 whole entry, looked up): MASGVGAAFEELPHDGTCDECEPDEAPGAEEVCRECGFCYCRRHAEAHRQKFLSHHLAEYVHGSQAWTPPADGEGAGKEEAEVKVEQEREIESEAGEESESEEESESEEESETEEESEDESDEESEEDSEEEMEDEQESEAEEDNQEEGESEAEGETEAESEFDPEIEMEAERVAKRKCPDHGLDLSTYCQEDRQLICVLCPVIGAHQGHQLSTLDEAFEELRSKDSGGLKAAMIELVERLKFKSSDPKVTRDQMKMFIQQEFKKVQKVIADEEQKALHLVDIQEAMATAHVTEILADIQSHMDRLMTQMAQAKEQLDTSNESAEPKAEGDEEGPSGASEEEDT
Chain of UniProt Q6N022 (Q6N022 whole entry, looked up): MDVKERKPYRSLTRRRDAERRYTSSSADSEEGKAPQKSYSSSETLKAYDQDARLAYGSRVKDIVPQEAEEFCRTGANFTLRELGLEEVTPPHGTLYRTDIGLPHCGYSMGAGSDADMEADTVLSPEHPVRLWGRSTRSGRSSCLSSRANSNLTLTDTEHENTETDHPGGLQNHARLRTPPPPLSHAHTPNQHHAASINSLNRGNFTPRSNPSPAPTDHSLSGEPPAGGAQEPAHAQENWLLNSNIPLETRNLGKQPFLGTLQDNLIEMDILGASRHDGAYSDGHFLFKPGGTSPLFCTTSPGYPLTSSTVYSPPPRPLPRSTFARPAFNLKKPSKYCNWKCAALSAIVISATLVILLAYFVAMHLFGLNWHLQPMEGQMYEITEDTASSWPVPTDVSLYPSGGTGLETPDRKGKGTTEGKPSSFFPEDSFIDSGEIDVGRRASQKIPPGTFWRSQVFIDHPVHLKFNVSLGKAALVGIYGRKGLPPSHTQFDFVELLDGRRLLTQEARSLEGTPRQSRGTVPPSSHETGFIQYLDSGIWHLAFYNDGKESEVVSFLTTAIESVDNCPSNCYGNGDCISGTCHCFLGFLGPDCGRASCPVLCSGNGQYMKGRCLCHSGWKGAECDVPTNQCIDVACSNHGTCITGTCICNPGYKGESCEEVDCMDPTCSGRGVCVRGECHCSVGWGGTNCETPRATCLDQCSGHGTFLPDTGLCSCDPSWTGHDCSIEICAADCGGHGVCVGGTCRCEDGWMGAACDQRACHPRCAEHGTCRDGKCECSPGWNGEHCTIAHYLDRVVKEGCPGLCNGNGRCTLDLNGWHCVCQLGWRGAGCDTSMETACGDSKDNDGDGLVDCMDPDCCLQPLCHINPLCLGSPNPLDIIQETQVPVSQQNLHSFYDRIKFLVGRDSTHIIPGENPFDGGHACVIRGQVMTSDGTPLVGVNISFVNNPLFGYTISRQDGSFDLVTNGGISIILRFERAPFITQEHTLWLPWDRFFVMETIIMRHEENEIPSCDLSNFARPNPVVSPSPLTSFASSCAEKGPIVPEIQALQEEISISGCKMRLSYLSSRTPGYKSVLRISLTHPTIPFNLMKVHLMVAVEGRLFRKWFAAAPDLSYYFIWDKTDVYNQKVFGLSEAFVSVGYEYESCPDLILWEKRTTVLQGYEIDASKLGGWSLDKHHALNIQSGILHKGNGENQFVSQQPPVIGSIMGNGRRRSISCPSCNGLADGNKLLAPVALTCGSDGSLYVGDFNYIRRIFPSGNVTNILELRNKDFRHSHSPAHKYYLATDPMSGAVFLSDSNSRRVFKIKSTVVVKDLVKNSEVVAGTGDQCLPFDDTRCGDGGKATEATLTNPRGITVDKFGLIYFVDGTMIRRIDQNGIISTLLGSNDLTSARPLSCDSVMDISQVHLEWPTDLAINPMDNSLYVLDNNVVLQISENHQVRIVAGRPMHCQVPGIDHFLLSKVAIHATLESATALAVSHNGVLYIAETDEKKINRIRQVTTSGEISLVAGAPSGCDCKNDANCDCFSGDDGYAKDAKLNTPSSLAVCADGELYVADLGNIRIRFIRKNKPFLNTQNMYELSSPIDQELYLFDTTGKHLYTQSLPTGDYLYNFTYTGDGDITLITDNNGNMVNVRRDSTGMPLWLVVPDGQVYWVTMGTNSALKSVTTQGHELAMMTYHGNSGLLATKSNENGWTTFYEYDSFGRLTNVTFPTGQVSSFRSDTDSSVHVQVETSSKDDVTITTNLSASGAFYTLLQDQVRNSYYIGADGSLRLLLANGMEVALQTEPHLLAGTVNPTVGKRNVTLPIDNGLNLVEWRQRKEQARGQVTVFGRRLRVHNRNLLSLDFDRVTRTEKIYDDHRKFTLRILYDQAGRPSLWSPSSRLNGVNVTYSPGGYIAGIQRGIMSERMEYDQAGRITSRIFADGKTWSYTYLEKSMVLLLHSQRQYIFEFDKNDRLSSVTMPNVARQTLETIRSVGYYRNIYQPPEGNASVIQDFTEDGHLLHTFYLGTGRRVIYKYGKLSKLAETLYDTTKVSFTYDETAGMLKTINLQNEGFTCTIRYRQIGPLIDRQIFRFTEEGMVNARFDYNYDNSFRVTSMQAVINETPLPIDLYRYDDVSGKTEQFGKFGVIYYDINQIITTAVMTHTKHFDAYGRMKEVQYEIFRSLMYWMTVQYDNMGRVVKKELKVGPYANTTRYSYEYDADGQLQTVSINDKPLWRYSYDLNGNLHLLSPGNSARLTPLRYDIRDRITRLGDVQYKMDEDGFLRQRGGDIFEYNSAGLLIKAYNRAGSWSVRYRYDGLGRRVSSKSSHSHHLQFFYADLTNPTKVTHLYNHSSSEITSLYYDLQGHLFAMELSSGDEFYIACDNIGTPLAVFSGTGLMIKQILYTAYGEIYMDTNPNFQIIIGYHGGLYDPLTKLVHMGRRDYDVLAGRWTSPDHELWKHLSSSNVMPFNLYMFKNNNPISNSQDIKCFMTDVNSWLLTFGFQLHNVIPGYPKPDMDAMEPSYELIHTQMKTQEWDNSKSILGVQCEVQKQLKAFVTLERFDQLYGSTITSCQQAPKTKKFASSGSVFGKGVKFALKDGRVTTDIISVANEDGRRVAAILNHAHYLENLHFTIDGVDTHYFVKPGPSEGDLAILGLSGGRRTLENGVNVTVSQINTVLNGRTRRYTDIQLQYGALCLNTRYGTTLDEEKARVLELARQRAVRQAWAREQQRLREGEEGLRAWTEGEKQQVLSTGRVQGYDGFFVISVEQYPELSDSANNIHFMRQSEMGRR
Chain of UniProt Q9NUJ3 (Q9NUJ3 whole entry, looked up): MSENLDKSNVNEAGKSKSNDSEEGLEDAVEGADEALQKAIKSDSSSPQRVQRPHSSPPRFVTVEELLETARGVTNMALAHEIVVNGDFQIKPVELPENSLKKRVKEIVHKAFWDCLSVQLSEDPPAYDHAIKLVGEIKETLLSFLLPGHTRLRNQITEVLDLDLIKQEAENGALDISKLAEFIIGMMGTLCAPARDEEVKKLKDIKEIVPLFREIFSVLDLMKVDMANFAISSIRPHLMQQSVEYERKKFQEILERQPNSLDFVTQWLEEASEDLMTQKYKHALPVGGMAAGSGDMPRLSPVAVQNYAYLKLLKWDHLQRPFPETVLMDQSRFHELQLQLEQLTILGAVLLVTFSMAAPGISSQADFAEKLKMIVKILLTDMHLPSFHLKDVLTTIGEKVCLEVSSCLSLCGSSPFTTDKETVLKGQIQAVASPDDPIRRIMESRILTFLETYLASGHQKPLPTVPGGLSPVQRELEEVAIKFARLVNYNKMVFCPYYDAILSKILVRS
Chain of UniProt Q9NRX6 (Q9NRX6 whole entry, looked up): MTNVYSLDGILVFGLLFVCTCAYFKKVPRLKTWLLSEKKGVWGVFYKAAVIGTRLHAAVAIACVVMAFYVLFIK
Chain of UniProt Q9NUQ7 (Q9NUQ7 whole entry, looked up): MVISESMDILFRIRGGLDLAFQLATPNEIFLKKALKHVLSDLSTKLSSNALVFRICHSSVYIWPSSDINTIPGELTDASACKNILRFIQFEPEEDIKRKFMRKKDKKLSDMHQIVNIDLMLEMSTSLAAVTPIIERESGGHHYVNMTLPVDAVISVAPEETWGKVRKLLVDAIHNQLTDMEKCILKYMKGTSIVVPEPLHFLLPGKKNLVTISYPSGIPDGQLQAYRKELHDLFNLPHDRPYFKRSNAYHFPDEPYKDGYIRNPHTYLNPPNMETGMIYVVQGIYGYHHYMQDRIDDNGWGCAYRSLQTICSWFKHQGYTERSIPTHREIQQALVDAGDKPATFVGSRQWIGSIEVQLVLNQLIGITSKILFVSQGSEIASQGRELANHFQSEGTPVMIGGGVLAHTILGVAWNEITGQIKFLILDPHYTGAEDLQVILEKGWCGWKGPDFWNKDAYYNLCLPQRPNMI
Chain of UniProt Q01664 (Q01664 whole entry, looked up): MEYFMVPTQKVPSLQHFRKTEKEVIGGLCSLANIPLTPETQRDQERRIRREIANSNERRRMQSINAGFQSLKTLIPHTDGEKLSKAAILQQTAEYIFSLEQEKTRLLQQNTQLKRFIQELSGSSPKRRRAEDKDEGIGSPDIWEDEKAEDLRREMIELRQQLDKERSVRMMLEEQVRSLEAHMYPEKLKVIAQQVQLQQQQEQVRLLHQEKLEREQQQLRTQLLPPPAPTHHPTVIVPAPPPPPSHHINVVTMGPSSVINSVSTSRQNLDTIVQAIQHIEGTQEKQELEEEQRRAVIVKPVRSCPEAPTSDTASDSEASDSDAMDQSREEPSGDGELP
Chain of UniProt Q96K49 (Q96K49 whole entry, looked up): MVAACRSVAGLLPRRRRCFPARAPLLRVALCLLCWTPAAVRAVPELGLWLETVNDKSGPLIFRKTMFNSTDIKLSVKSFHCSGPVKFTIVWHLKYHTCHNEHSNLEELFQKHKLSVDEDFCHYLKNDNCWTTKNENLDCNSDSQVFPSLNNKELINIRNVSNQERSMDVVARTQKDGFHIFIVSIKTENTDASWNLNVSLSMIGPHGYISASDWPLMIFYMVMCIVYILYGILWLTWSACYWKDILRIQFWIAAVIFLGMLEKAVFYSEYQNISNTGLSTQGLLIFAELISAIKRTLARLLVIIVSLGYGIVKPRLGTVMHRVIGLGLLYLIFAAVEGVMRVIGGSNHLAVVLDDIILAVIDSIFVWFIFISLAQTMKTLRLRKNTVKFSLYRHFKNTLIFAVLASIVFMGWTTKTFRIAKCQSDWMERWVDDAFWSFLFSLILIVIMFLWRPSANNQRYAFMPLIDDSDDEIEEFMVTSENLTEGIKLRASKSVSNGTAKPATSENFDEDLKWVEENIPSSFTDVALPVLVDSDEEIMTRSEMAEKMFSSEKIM

Target	log2 fold change (lapatinib)	log2 fold change (pictilisib)	log2 fold change (crizotinib)	log2 fold change [1]	log2 fold change (duvelisib)	log2 fold change (gandotinib)	log2 fold change (tozasertib)	log2 fold change (doramapimod)	log2 fold change (bafetinib)	log2 fold change [2]
TUT4 (UniProt Q5TAX3)	-0.003	-0.041	0	-0.064	0.006	-0.001	0.047	-0.023	-0.039	0.15
TLK1 isoform 2 (UniProt Q9UKI8)	-0.047	0.135	-0.061	-0.032	-0.048	0.456 (active)	0.014	0.011	-0.014	0.022
TELO2 (UniProt Q9Y4R8)	-0.016	-0.01	-0.053	-0.038	-0.015	-0.087	-0.012	0.037	-0.054	0.056
TMEM87B (UniProt Q96K49)	-0.044	0.147	-0.017	0.004	0.039	-0.077	0.068	0.026	0.126	0
TENM4 (UniProt Q6N022)	-0.169	-0.065	-0.07	0.415		-0.028		-0.068	-0.148	-0.032
TESC (UniProt Q96BS2)	-0.03	-0.122	0	-0.095	0.026	-0.066	0.026	0.073	0.048	0.037
TBL3 (UniProt Q12788)	-0.022	-0.027	-0.017	-0.028	-0.009	-0.05	-0.008	-0.024	-0.019	0.04
TMEM167B (UniProt Q9NRX6)	-0.045	-0.034	0.006	-0.339 (active)		0.133	-0.003	-0.083	-0.075	0.128
TCF20 (UniProt Q9UGU0)	-0.049	-0.034	0.019	0.011	0.094	0.108		-0.032	-0.001	-0.005
TMEM161B (UniProt Q8NDZ6)	-0.057	-0.05	0.007	0.009		-0.289 (active)	0.009	-0.03	0.007	0.077
TMOD1 (UniProt P28289)	0	-0.032	-0.011	0.039	-0.008	-0.059	0.026	0.019	-0.004	-0.029
TRIM33 isoform 2 (UniProt Q9UPN9)	-0.034	0.008	-0.015	-0.07	-0.002	-0.023	0.011	0.021	-0.038	0.056
TMEM70 (UniProt Q9BUB7)	-0.002	-0.012	-0.082	-0.304 (active)	0.011	0.057	-0.014	0.092	-0.038	0.138
TTC38 (UniProt Q5R3I4)	-0.034	-0.029	0.031	0.213	-0.022	-0.116	-0.011	0.301 (active)	0.065	-0.186
TUBB6 (UniProt K7ES63)	-0.1	0.021	-0.277	-0.178		0.042	0.122	0.2	-0.278	0.253
TRIM44 (UniProt Q96DX7)	-0.242 (active)	-0.11	-0.018	0.04	0.007	0.01	-0.04	0.013	0.031	-0.075
TMEM14C (UniProt Q9P0S9)	0.123	0.162	-0.087		0.016		-0.099	0.002	-0.094	
TMSB4X (UniProt P62328)	0.12	-0.553	0.015	-0.132		0.65	0.123	-0.24	-0.546	-0.166
TMEM177 (UniProt Q53S58)	0.018	0.002	0.053	-0.005		-0.125	-0.016	-0.056	-0.059	-0.013
TBC1D20 isoform 3 (UniProt Q96BZ9)	-0.019	-0.12	-0.066	-0.087	0.021	-0.105	-0.017	-0.095	-0.303	0.025
TFAP4 (UniProt Q01664)	-0.05	0.022	0.009	0.477 (active)		0.033	-0.05	0.017	-0.214	-0.217
TRIM11 (UniProt Q96F44)	0.013	-0.006	-0.029	-0.006	-0.016	-0.03	-0.006	0.015	0.029	-0.003
TCP11L1 (UniProt Q9NUJ3)	-0.008	-0.028	-0.022	-0.204	-0.024	0.066	-0.069	-0.017	-0.007	0.146
TTC12 isoform 2 (UniProt Q9H892)	-0.053	-0.153	-0.068	-0.416	0.143	0.031	0.092	0.022	-0.14	0.445 (active)
UBR3 isoform 4 (UniProt Q6ZT12)	-0.003	0.01	-0.092	-0.006	-0.003	-0.046	0.06	0.015	-0.042	0.05
TUBB (UniProt P07437)	-0.035	-0.002	-0.043	-0.005	0.008	0.065	-0.022	-0.047	0.024	-0.01
TFPI (UniProt P10646)	-0.035	0.009	0.036	0.625 (active)		-0.202	-0.01	0.082	0.149	-0.301
UFSP2 (UniProt Q9NUQ7)	-0.02	-0.008	-0.022	-0.012	0.009	-0.004	0.017	0.002	-0.028	0.017
